According to PubChem BioAssay:
The source made the active and inactive calls.

Experiments:
[1] = small molecules captured by biotinylated probe aFSTL3 – biochemical, small-molecule microarray, fluorescence 635/667, stem cell growth factor project, primary screen (AID 1064); details: higher = more signal;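 also: measures binding of the biotinylated anti-FSTL3 antibody to printed compounds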
[2] = binders from COS7 lysate, DM2A8 probe, primary screen, torsin A project, cell lysate, small-molecule microarray, fluorescence 635/667 (AID 1065); details: higher = more signal, COS7 lysate expressing mutant human TOR1A
[3] = small molecules captured by biotinylated probe aFGF2 – biochemical, small-molecule microarray, fluorescence 635/667, stem cell growth factor project, primary screen (AID 1067); details: higher = more signal;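 also: measures binding of biotinylated aFGF2 protein to printed compounds on slides; z-score merges feature fluorescence and signal-to-noise across triplicate slides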
[4] = small molecules captured by biotinylated probe aFGF10 – biochemical, small-molecule microarray, fluorescence 635/667, stem cell growth factor project, primary screen (AID 1071); details: higher = more signal;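 also: score merges 667 nm spot intensity and signal to noise from triplicate slides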
[5] = target: Neurogenic locus notch homolog protein 2 (Homo sapiens) (UniProt Q04721); assay: small molecules binding Notch2 protein – biochemical, small-molecule microarray, 635 nm fluorescence, stem cell growth factors, primary screen (AID 1073); details: higher = more signal
[6] = target: Pro-neuregulin-1, membrane-bound isoform (Homo sapiens) (UniProt Q02297); assay: small molecules binding neuregulin-1 protein – biochemical, small-molecule microarray, fluorescence 635/667, psychiatric disease protein project, primary screen (AID 1075); details: NRG1 binding, 635 nm fluorescence, higher = more signal;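 also: score combines 667 nm spot fluorescence with signal to noise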
[7] = system: Neuregulin-1 EGF-like domain; assay: small molecules binding NRG1 EGF domain – biochemical, small-molecule microarray, 635 nm fluorescence, primary screen (AID 1081); details: higher = more signal;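 also: binding of the protein to compounds printed on small-molecule microarray slides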
[8] = FRG1 expression reporter modulators in myotubes – cell-based, C2C12 myotubes, firefly/Renilla luciferase, luminescence, FRG1 inhibition for FSHD, primary screen (AID 1084); details: FRG1 promoter luciferase, higher = more signal, called active from +8 up or from −8 down
[9] = small molecules captured by biotinylated probe aFST – biochemical, small-molecule microarray, fluorescence 635/667, stem cell growth factor project, primary screen (AID 1086); details: higher = more signal;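 also: score merges 667 nm fluorescence with signal-to-noise of each printed compound spot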
[10] = binders of probe aHhip on microarray, primary screen, stem cell growth factor project, biochemical, small-molecule microarray, fluorescence 635/667 (AID 1087); details: higher = more signal;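 also: score merges spot fluorescence at 667nm with spot signal to noise ratio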
[11] = system: PRMT1 (protein arginine N-methyltransferase 1); assay: small molecules binding arginine methyltransferase PRMT1 – biochemical, small-molecule microarray, 635 nm fluorescence, primary screen (AID 1088); details: higher = more signal;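 also: binding of Prmt1 protein to compounds spotted on small-molecule microarray slides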
[12] = growth effects on S. cerevisiae YJM789 – YJM789 clinical isolate, OD600, 24 h, basal, primary screen (AID 1089); details: higher = more signal, called active from +8 up or from −8 down;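 also: growth of clinical yeast isolate S. cerevisiae YJM 789 seeded 1000 cells per well; test concentration not given here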
[13] = S. pombe growth modifiers, basal conditions – strain 972, OD600, 24 h, no modulator, primary screen (AID 1090);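 also: basal condition with compound alone and no growth modifier present; test concentration not given here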; details: S. pombe 972 growth, higher = more signal, called active from +8 up or from −8 down
[14] = budding yeast growth modifiers under rapamycin – strain BY4716, OD600, 96 h, primary screen (AID 1091); also: test concentration not given here; details: S. cerevisiae BY4716 + rapamycin, higher = more signal, called active from +8 up or from −8 down
[15] = target: Torsin-1A-interacting protein 2 (Homo sapiens) (UniProt Q8NFQ8); assay: small molecules binding lysate-expressed LULL1 – cell lysate, human LULL1 lysate, 635/667 nm fluorescence, primary screen (AID 1092); details: small-molecule microarray, hLULL1 lysate binding, 635 nm fluorescence; higher = more signal;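 also: probe is lysate of COS7 cells overexpressing human LULL1; score merges per-feature 667 nm fluorescence with signal-to-noise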
[16] = optical density change of DRC41 E. coli – strain DRC41, OD650, 24 h, E. coli filamentation project, primary screen (AID 1093);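 also: MC1000 strain lacking acrAB efflux and sulA so SOS filamentation is blocked; test concentration not given here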; details: E. coli DRC41 growth, higher = more signal, called active from +8 up or from −8 down
[17] = probe aLefty2 binding to arrayed compounds – biochemical, biotinylated probe, 635/667 nm fluorescence, primary screen (AID 1094); details: small-molecule microarray, higher = more signal;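 also: score merges spot fluorescence near 667 nm with spot signal-to-noise ratio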
[18] = system: Noggin (protein binding on small-molecule microarray); assay: small molecules binding Noggin protein – biochemical, 635/667 nm fluorescence, primary screen (AID 1095); details: 635 nm fluorescence, higher = more signal;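 also: score merges 667 nm feature fluorescence with signal to noise over triplicate slides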
[19] = target: Neurogenic locus notch homolog protein 3 (Homo sapiens) (UniProt Q9UM47); assay: small molecules binding NOTCH3 protein – biochemical, 635/667 nm fluorescence, primary screen (AID 1096); details: small-molecule microarray, 635 nm fluorescence, higher = more signal
[20] = probe aEGFR binding to arrayed compounds – biochemical, biotinylated probe, 635/667 nm fluorescence, primary screen (AID 1097); details: small-molecule microarray, higher = more signal;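 also: probe is a biotinylated anti-EGFR antibody binding compounds printed on slides; score combines fluorescence near 667 nm and signal to noise of each spot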

Torsin-1A-interacting protein 2 (Homo sapiens), sequence (Q8NFQ8 whole entry, looked up): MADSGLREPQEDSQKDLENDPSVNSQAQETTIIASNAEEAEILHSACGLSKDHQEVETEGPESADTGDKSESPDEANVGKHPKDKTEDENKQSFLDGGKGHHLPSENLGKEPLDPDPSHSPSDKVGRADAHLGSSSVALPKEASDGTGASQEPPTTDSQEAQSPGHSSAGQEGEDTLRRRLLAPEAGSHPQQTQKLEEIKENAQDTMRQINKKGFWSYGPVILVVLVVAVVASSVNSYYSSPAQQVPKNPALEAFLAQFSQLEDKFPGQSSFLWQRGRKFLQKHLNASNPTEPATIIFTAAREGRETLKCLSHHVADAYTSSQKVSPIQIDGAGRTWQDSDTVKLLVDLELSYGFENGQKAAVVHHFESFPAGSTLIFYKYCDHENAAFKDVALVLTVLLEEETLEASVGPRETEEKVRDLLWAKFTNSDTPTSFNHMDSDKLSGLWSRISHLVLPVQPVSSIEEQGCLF
Pro-neuregulin-1, membrane-bound isoform (Homo sapiens), sequence (Q02297 whole entry, looked up, the tested form may be a part, canonical isoform): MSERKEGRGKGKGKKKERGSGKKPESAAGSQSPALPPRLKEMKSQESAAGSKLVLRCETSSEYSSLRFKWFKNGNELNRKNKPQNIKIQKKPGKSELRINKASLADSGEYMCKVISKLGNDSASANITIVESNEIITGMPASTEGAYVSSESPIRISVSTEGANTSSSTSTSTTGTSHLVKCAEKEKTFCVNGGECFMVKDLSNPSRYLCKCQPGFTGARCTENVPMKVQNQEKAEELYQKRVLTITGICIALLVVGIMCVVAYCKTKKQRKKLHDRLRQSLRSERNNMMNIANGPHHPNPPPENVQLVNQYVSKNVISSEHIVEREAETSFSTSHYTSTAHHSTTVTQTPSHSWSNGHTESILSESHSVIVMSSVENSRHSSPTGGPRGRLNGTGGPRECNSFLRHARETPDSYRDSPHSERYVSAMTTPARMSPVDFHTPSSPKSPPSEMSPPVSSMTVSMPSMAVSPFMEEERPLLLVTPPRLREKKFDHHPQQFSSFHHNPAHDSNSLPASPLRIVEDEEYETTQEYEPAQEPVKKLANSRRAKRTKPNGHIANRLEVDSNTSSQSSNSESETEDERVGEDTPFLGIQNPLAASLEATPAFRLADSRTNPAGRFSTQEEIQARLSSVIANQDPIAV
Neurogenic locus notch homolog protein 3 (Homo sapiens), sequence (Q9UM47 whole entry, looked up): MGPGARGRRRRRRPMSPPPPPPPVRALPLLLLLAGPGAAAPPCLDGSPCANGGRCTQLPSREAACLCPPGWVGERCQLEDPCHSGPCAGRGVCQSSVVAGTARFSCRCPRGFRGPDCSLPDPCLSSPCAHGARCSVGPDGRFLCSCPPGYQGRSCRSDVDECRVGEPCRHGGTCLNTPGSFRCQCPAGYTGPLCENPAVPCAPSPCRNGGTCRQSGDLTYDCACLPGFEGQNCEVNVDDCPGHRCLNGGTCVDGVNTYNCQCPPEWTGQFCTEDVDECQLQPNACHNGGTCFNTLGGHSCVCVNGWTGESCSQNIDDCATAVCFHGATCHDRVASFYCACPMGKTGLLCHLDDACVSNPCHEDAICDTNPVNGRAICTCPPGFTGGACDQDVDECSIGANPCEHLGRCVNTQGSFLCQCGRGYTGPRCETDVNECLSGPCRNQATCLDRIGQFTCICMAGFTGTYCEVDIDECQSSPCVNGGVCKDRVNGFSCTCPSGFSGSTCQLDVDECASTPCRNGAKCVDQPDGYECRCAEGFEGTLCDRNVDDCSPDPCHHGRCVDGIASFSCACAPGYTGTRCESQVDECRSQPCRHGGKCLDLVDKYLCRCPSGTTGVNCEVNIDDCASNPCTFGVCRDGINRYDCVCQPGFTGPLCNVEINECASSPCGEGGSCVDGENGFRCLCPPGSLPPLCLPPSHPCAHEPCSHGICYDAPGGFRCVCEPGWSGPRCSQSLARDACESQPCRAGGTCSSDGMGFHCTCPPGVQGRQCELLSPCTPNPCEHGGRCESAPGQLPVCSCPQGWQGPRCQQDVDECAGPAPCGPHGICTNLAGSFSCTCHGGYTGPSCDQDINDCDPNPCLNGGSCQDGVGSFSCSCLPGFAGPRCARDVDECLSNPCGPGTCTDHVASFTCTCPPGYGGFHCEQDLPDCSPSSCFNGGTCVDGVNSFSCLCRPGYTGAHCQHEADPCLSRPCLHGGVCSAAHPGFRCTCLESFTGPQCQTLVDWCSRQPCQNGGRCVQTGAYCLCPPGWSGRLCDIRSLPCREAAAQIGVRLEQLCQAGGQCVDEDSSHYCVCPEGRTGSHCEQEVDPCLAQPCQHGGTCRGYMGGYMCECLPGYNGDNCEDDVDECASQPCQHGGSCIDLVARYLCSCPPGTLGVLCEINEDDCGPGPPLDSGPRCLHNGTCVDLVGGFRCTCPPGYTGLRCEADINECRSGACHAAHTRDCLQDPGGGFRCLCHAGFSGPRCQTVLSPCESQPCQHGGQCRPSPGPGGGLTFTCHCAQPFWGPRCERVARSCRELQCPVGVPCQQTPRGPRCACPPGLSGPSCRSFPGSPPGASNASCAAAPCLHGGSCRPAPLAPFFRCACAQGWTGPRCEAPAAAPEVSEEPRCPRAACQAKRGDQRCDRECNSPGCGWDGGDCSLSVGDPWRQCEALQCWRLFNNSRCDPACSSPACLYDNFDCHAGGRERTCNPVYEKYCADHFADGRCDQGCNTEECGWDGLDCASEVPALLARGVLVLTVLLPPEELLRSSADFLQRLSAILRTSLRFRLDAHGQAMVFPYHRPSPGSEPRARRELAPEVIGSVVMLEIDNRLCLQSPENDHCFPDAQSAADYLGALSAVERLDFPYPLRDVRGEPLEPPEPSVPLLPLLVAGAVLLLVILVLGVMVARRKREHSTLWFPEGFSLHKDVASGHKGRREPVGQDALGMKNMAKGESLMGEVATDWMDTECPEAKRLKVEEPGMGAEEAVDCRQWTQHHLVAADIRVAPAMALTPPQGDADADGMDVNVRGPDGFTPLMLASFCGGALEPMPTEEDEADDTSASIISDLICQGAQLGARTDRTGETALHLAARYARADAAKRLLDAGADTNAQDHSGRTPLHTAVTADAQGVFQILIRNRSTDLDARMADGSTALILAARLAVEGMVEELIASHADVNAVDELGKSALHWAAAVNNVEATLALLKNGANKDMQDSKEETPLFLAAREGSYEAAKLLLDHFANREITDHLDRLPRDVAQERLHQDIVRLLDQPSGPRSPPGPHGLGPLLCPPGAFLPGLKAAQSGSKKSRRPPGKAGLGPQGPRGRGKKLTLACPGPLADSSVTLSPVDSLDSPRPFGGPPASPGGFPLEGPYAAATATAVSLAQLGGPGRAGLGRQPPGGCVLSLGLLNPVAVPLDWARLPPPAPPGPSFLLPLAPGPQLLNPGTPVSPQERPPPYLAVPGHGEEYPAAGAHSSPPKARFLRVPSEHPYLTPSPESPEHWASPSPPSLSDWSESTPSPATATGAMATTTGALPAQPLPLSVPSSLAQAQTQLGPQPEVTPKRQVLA

Structure (SMILES)	composite z-score [1]	composite z-score [2]	composite z-score [3]	composite z-score [4]	composite z-score [5]	composite z-score [6]	composite z-score [7]	z-score [8]	composite z-score [9]	composite z-score [10]	composite z-score [11]	z-score [12]	z-score [13]	z-score [14]	composite z-score [15]	z-score [16]	composite z-score [17]	composite z-score [18]	composite z-score [19]	composite z-score [20]
Oc1ccc2cc[n+](Cc3cccc(OC(F)(F)F)c3)cc2c1	-0.446	1.77	-0.0841	-0.0974	0.0892	-0.322	0.921	0.498 (inactive)	0.191	0.0749	0.488	0.573 (inactive)	0.439 (inactive)	4.58 (inactive)	1.65	0.713 (inactive)	-0.0541	1.26	0.646	-0.0177
COc1ccc(C(=O)Nc2cccc(CN3C(=O)[C@@]4(O[C@@H](CCn5cc([C@H](O)c6ccccc6)nn5)[C@H]([Si](C)(C)c5ccc(OC)cc5)[C@H]4C)c4ccccc43)c2)cc1	0.395	-0.559	-0.123	0.335	0.336	0.838	1.14	-1.47 (inactive)	0.179	0.0373	0.677	-0.384 (inactive)	-1.17 (inactive)	0.0585 (inactive)	1.11	-0.594 (inactive)	0.0123	1.58	0.806	-0.0947
COC(=O)[C@@]1(Cc2ccccc2)[C@H]2c3cc(C(=O)N(C)C)n(Cc4ccccc4)c3C[C@H]2CN1C(=O)c1ccccc1	0.0252	-0.705	0.274	0.747	1.67	0.614	1.26	0.273 (inactive)	0.856	0.896	-0.361	0.84 (inactive)	1.74 (inactive)	1.51 (inactive)	2.59	-0.813 (inactive)	0.434	0.018	0.85	0.291
CC(C)N1C(=O)c2ccccc2[C@](C)(C(=O)NCCCN(C)C)[C@@H]1c1ccc(CO)cc1	0.261	1.04	-0.154	-0.231	-0.595	0.724	1.07	1.47 (inactive)	-0.128	-0.0672	-0.109	-0.763 (inactive)	-1.26 (inactive)	-1.36 (inactive)	2.41	0.0321 (inactive)	0.0071	-0.818	-1.28	-0.22
COc1ccc(C#Cc2ccc3c(c2)[C@]2(C(=O)N3)[C@H](C(=O)N3CCN(c4ncccn4)CC3)[C@H]3C(=O)O[C@H](c4ccccc4)[C@H](c4ccccc4)N3[C@@H]2c2ccc(O)cc2)cc1	-0.092	0.308	-0.232	0.207	0.871	1.19	1.17	0.437 (inactive)	0.234	-0.353	1.56	0.77 (inactive)	0.86 (inactive)	1.17 (inactive)	2.33	-0.459 (inactive)	0.0897	0.496	0.853	-0.0573
CC(=O)N1Cc2ccccc2C[C@@]2(N=C(c3ccc(OCCCO)cc3)O[C@H]2c2ccccc2)C1=O	0.136	0.0287	0.0933	0.145	1.09	1.54	1.31	-3.53 (inactive)	1.55	-0.393	1.53	-3.56 (inactive)	-3.68 (inactive)	17.1 (active)	3.32	1.5 (inactive)	0.215	1.47	1.11	0.107
COCCn1c(C(=O)N(C)C)cc2c1C[C@H]1CN(C(=O)c3ccccc3)[C@@](Cc3ccc(F)cc3)(C(=O)OC)[C@@H]21	0.0407	-0.0248	0.203	0.651	1.56	1.11	0.998	0.592 (inactive)	0.576	-0.0347	0.0294	0.296 (inactive)	0.75 (inactive)	0.247 (inactive)	3.05	0.782 (inactive)	0.214	-0.3	0.328	0.0492
[N-]=[N+]=NCc1ccccc1[C@@H]1OC(c2ccc(OCCCO)cc2)=N[C@]1(Cc1ccccc1N=[N+]=[N-])C(N)=O	0.209	-0.523	-0.156	0.385	1.66	2.08	1.27	0.722 (inactive)	1.25	-0.0994	1.55	-0.0556 (inactive)	-1.33 (inactive)	-0.91 (inactive)	3.29	0.43 (inactive)	0.361	0.37	1.04	0.171
CCCNC(=O)[C@@]1(c2ccc([N+](=O)[O-])cc2)CC(=O)N(CC23CC4CC(CC(C4)C2)C3)[C@@H]1c1ccc(CO)cc1I	0.188	0.388	-0.0644	0.0889	0.906	0.133	1.01	-2.05 (inactive)	0.171	0.31	1.14	0.804 (inactive)	1 (inactive)	5.52 (inactive)	1.53	0.136 (inactive)	0.0962	0.367	0.243	0.141
C=C(CCCC)/C(=C/C[C@@H](OC(=O)c1ccncc1)c1ccc(CO)o1)c1cc(C(=O)OC)ccc1OC	-0.489	1.44	-0.0887	0.318	0.738	1.52	1.27	-0.986 (inactive)	0.448	0.0722	1.45	-0.169 (inactive)	-1.75 (inactive)	-0.331 (inactive)	2.3	0.635 (inactive)	-0.101	0.752	1.07	0.107
